Here are results for 35 compounds from PubChem BioAssay (NCI).

About 83,000 compounds went through this panel and 20% of them were active in at least one assay; those are over-represented in the sample as a whole.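 Each cell line was grown in a 96-well plate and treated with one concentration of compound for 48 hours. Values below 10 were considered active.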 A number with no mark means an inactive call. Active and inactive are the calls of the source.

In the assay the test system is HCT-15 colon. Kind of assay: NCI-60 one-dose screen, 48 h (100 = growth as untreated, 0 = no growth, -100 = all killed). The conditions noted are these: 10 µM.
For the compound `COc1ccc(/C=C2\CCCC3=C2NC(N)=NC3c2ccc(OC)cc2)cc1` (stereo not given), the growth was 92.9%. To `CN(C)CCCOc1cccc(NC2=C(Cl)C(=O)C(Nc3cccc(OCCCN(C)C)c3)=C(Cl)C2=O)c1` belongs -19.5% (active). In the case of `N#CC1=C(N)Oc2cc(N)ccc2C1c1cccnc1` (stereo not given), the growth is 95.6%. The value for `COc1cc(/C=C/c2cc(/C=C/c3ccc(O)c(OC)c3)n(C(=O)Nc3ccc(C)cc3)n2)ccc1O` was 15.2%; that for `Cc1ccc(-n2nnnc2N)c(C)c1` was 106%. To `CCCCN(CCCC)C(=O)[C@H](CC)[C@@H]1CC[C@@H](C)[C@@H]([C@H](C)[C@@H](O)[C@@H](C)C(=O)[C@H](CC)C2O[C@]3(C=C[C@@H](O)[C@]4(CC[C@@](C)([C@H]5CC[C@](O)(CC)[C@H](C)O5)O4)O3)[C@H](C)C[C@@H]2C)O1` (stereo not given in full) belongs -5.99% (active); to `COc1ccc2c(c1)C(=O)/C(=C/c1ccc([N+](=O)[O-])o1)O2`, -48.5% (active); to `Cc1ccc(S(=O)(=O)N(C)CCCCCC(=O)O)cc1`, 97.8%. In the case of `NC1=NC(c2ccc(Cl)cc2)C2=C(N1)/C(=C/c1ccc(Cl)cc1)CCC2` (stereo not given), the growth is 58.3%. `S=C(NCc1ccccc1)NCc1ccccc1`: the growth is 107%. To `COc1cc2cc(Oc3ccc(NC(=O)c4ccccc4)cc3)c(C)nc2cc1OC` belongs 94.3%; to `Cc1c(Cl)cccc1NC(=O)CN1CCOCC1`, 99%; to `C=CCN(CC=C)C(=O)[C@H](CC)[C@@H]1CC[C@@H](C)[C@@H]([C@H](C)[C@@H](O)[C@@H](C)C(=O)[C@H](CC)C2O[C@]3(C=CC(=O)[C@]4(CC[C@@](C)([C@H]5CC[C@](O)(CC)[C@H](C)O5)O4)O3)[C@H](C)C[C@@H]2C)O1` (stereo not given in full), 11.5%.

As for `CCN1CCN(CCC(=O)Nc2cccc(-n3cc(-c4ccncc4)c(-c4ccc(Cl)c(OC)c4)n3)c2)CC1`, the growth is 13.7%. The value for `Nc1ccn(Cc2nnc(CCC(=O)c3nc4ccccc4[nH]3)o2)c(=O)n1` was 89.2%. To `Cc1ccc2nc(Cl)c(-c3nc4ccccc4o3)cc2c1` belongs 79.4%; to `C/C=C/CSC(C)(C)C(=O)NC`, 100%.

For the compound `COc1cc2c(Nc3ccc(S(N)(=O)=O)cc3)ncnc2c(OC)c1OC`, the growth is 98%. To `CC(=O)OC1C=CC(OC(C)=O)O1` (stereo not given) belongs 95.4%. Turning to `CC(=O)C1N=NCC1c1ccccc1` (stereo not given), the growth is 96.9%. The value for `O=C(CN(C1CCCCC1)C1CCCCC1)Nc1ccc(S(=O)(=O)c2ccc(NC(=O)CN(C3CCCCC3)C3CCCCC3)cc2)cc1` was -33.7% (active).

As for `Cc1c[nH]c(=O)n(Cc2nnc(CCC(=O)c3nc4ccccc4[nH]3)o2)c1=O`, the growth is 65.3%.

Regarding `O=C(CCn1cnc2c(cc(-c3ccccc3)n2-c2ccccc2)c1=O)Nc1ccc(F)cc1`, the growth is 81.4%. As for `CN(C)CCOc1cccc(NC2=C(Cl)C(=O)C(Nc3cccc(OCCN(C)C)c3)=C(Cl)C2=O)c1`, the growth is -78.6% (active).

For `CN1CCN(CCC(=O)Nc2cccc(-n3cc(-c4ccncc4)c(-c4ccc(Cl)c(O)c4)n3)c2)CC1`, the growth was 39.3%. On to `CC(=O)Nc1ccc(CC[C@H]2CCC/C=C/[C@@H]3C[C@H](O)C[C@H]3[C@H](O)/C=C/C(=O)O2)cc1`, for which the growth was 9.69% (active).

For `CN(C)CCN(Cc1ccccc1)c1ccc2ccccc2n1`, the growth is 98%.

Take `C/C(=N\O)c1ccc(NC(=O)CSc2nnc(-c3ccccc3)n2-c2ccccc2)cc1`: the growth was 97.5%.

On to `CCC(CC)n1c(C)cc(=O)n1C(CC)CC`, for which the growth was 106%. To `CC[C@@H](C(=O)[C@H](C)[C@H](O)[C@@H](C)[C@H]1O[C@H]([C@@H](CC)C(=O)O)CC[C@H]1C)C1O[C@]2(C=C[C@@H](O)[C@]3(CC[C@@](C)([C@H]4CC[C@](O)(CC)[C@H](C)O4)O3)O2)[C@H](C)C[C@@H]1C` (stereo not given in full) belongs 25.7%. As for `O=C(O)c1cc([N+](=O)[O-])ccc1Oc1ccccc1`, the growth is 95.4%.

As to `O=[N+]([O-])c1cccc(/C=N/NC(=S)NC23CC4CC(CC(C4)C2)C3)c1`, the growth is 96%. For the compound `COc1cc(C(=O)n2nc(-c3cc(OC)c(OC)c(OC)c3)nc2N)cc(OC)c1OC`, the growth was 100%. To `COc1ccc(-c2n[nH]nc2-c2cc(OC)c(OC)c(OC)c2)cc1` belongs 25.8%. As to `C=CCN(CC=C)C(=O)[C@H](CC)[C@@H]1CC[C@@H](C)[C@@H]([C@H](C)[C@@H](O)[C@@H](C)C(=O)[C@H](CC)C2O[C@]3(C=C[C@@H](O)[C@]4(CC[C@@](C)([C@H]5CC[C@](O)(CC)[C@H](C)O5)O4)O3)[C@H](C)C[C@@H]2C)O1` (stereo not given in full), the growth was 4.64% (active).
